# Reference: PubChem BioAssay
# Active and inactive are the calls of the source.
# Assays:
# [1] = E. coli DRC41 culture turbidity changes, primary screen, E. coli filamentation inducer project, strain DRC41, OD650, 48 h (AID 1152);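 also: E. coli MC1000 strain DRC41 lacking acrAB efflux pump and sulA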; conditions: E. coli DRC41 (acrAB sulA), higher = more signal, called active from +8 up or from −8 down
# [2] = small-molecule binders of probe aLefty1, primary screen, biochemical, small-molecule microarray, 635/667 nm fluorescence (AID 1153); conditions: higher = more signal;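 also: score merges spot fluorescence with signal-to-noise ratio from the scanned slide images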
# [3] = PSAC antagonists in infected red cells, primary screen, cell-based, P. falciparum Indochina, OD700, 1 h (AID 1154); conditions: P. falciparum Indochina infected RBC osmotic lysis, higher = more signal, called active from +8 up or from −8 down
# [4] = PSAC antagonists in infected red cells, primary screen, cell-based, P. falciparum Indochina, OD700, 2 h (AID 1155);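 also: lysis reports solute entry through the parasite surface anion channel PSAC; channel blockers reduce lysis of infected cells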; conditions: P. falciparum Indochina infected erythrocytes, osmotic lysis OD700; higher = more signal, called active from +8 up or from −8 down
# [5] = osmotic lysis modulators in infected erythrocytes, primary screen, PSAC antagonist project, cell-based, P. falciparum Indochina, OD700, 3 h (AID 1156); conditions: higher = more signal, called active from +8 up or from −8 down
# [6] = PSAC antagonists in infected red cells, primary screen, cell-based, P. falciparum Indochina, OD700, 18 h (AID 1157); conditions: P. falciparum Indochina infected erythrocytes, osmotic lysis OD700, 18 h; higher = more signal, called active from +8 up or from −8 down
# [7] = modulators of S6 phosphorylation in cells, primary screen, cell-based, A549, cytoblot, luminescence, serum-stimulated (AID 1158); conditions: A549 phospho-S6 cytoblot, 5 h, higher = more signal;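 also: serum-stimulated A549 lung adenocarcinoma cells; signal is phosphorylated S6 detected by cytoblot immunostaining with HRP secondary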
# [8] = target: NADPH oxidase 2 (Homo sapiens) (UniProt P04839); assay: NOX2-dependent H2O2 signal modulators, primary screen, NOX inhibitor project, cell-based, HEK293-NOX2, PMA-stimulated, Amplex Red fluorescence (AID 1159); conditions: 45 min, higher = more signal, called active from +8 up or from −8 down; also: test concentration not given here
# Sequence of NADPH oxidase 2 (Homo sapiens) (P04839 whole entry, looked up): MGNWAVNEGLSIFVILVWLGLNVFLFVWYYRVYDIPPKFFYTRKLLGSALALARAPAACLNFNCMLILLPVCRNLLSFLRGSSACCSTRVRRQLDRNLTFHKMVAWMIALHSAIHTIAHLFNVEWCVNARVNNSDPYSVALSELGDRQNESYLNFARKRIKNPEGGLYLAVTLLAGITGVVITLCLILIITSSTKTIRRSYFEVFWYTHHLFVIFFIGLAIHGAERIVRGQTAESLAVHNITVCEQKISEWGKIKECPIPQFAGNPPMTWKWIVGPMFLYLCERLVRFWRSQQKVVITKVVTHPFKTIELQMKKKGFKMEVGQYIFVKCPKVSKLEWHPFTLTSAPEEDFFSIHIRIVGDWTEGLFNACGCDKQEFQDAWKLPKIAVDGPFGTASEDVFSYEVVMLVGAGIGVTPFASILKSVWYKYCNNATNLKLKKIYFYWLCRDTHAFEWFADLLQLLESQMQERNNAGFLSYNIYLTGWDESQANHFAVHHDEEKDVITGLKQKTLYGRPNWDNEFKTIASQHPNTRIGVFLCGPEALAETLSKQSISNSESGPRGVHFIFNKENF
# [9] = target: NADPH oxidase 4 (Homo sapiens) (UniProt Q9NPH5); assay: NOX4-dependent H2O2 signal modulators, primary screen, NOX inhibitor project, cell-based, HEK293-NOX4, tetracycline-induced, Amplex Red fluorescence (AID 1160); conditions: 45 min, higher = more signal, called active from +8 up or from −8 down
# Sequence of NADPH oxidase 4 (Homo sapiens) (Q9NPH5 whole entry, looked up): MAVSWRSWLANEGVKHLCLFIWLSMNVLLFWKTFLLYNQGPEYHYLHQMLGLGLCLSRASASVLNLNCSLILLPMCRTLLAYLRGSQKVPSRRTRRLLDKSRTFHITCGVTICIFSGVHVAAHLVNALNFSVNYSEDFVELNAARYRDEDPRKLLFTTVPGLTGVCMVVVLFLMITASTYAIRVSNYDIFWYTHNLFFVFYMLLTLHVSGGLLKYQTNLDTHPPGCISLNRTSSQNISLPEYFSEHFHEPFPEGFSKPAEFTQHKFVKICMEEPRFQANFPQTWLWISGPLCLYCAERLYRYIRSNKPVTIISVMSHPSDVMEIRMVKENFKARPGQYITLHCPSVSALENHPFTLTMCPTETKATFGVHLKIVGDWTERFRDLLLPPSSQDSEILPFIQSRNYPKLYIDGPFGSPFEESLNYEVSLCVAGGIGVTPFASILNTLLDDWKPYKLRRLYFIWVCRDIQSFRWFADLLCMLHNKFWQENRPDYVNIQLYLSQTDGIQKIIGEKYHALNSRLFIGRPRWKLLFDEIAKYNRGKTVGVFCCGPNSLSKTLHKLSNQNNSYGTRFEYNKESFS
# [10] = target: NADPH oxidase 5 (Homo sapiens) (UniProt Q96PH1); assay: NOX5-dependent H2O2 signal modulators, primary screen, NOX inhibitor project, cell-based, HEK293-NOX5, Amplex Red fluorescence (AID 1161); conditions: HEK293-NOX5, ionomycin, 45 min, higher = more signal
# Sequence of NADPH oxidase 5 (Homo sapiens) (Q96PH1 whole entry, looked up): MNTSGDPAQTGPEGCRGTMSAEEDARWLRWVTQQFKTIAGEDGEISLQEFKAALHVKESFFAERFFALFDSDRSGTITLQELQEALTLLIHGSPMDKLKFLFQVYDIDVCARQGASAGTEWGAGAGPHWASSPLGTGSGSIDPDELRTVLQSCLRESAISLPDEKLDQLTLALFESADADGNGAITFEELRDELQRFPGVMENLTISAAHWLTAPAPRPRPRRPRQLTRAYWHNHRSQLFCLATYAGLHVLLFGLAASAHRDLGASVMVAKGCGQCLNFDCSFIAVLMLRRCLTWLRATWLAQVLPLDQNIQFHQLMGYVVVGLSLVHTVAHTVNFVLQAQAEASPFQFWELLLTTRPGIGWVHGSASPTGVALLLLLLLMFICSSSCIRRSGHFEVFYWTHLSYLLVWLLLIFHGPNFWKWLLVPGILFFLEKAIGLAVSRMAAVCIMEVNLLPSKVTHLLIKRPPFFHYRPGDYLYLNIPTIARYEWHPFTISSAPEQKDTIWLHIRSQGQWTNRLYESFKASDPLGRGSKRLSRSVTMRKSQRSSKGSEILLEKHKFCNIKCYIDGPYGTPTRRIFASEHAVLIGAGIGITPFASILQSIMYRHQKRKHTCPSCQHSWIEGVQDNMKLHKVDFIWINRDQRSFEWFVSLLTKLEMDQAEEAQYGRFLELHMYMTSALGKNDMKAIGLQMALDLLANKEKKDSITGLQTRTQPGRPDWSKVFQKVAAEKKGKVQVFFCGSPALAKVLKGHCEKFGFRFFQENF
SMILES,z-score [1],composite z-score [2],z-score [3],z-score [4],z-score [5],z-score [6],z-score [7],z-score [8],z-score [9],z-score [10]
C=CCNC(=O)[C@@H]1[C@H]2C(=O)O[C@H](c3ccccc3)[C@H](c3ccccc3)N2[C@H](c2ccc(OCCO)cc2)[C@@]12C(=O)N(C(=O)OCCOC)c1ccc(C#CC3(O)CCCCCC3)cc12,2.62 (inactive),0.372,5.36 (inactive),2.14 (inactive),0.539 (inactive),0.761 (inactive),3.82,1.03 (inactive),0.845 (inactive),-1.14
CCOC(=O)C1=CC[C@@H](c2ccccc2)N(S(=O)(=O)c2ccc(C)cc2)[C@H]1C,-1.29 (inactive),0.0668,3.28 (inactive),1.03 (inactive),-0.392 (inactive),0.215 (inactive),-0.343,0.21 (inactive),-0.291 (inactive),0.0997
[N-]=[N+]=Nc1ccccc1C[C@@]1(C(=O)N2CCOCC2)N=C(c2ccc(OCCCO)cc2)O[C@@H]1c1ccccc1N=[N+]=[N-],1.94 (inactive),0.241,29.9 (active),27.6 (active),3.13 (inactive),4.27 (inactive),2.07,0.781 (inactive),0.516 (inactive),-0.745
CC(C)C[C@@H]1NC(=O)[C@H](CC(C)C)NC(=O)[C@@]23C(=O)N[C@@H](Cc4ccccc4)C2[C@H](C)[C@@]2(C)O[C@H]2C3/C=C/CC/C=C/CNC1=O (stereo not given in full),-0.239 (inactive),0.0275,1.7 (inactive),0.627 (inactive),1.33 (inactive),0.575 (inactive),-0.0044,0.123 (inactive),0.349 (inactive),-1.62
C=CCN1C(=O)[C@@]2(Cc3ccccc3)N=C(c3ccc(OCCCO)cc3)O[C@H]2c2ccccc21,0.0648 (inactive),0.48,33.3 (active),32 (active),2.61 (inactive),9.79 (active),-0.586,-1.87 (inactive),0.969 (inactive),0.0569
O=C1O[C@H](c2ccccc2)[C@H](c2ccccc2)N2[C@H]1[C@@H](C(=O)Nc1nc3ccccc3s1)[C@]1(C(=O)Nc3ccc(C#CC4(O)CCCCCC4)cc31)[C@H]2c1ccc(O)cc1,-1.07 (inactive),0.308,0.797 (inactive),1.57 (inactive),0.315 (inactive),1.38 (inactive),-0.0907,1.03 (inactive),-0.14 (inactive),0.842
O=C(NCC(O)CO)[C@]1(Cc2ccccc2)N=C(c2ccc(OCCCO)cc2)O[C@@H]1c1ccccc1 (stereo not given in full),0.738 (inactive),1.39,25.1 (active),12 (active),0.267 (inactive),0.35 (inactive),0.807,0.489 (inactive),1.68 (inactive),1.7
CN1C(=O)C2C=CC(C(O)C3CC=CCC3)N(Nc3ccccc3)C2C1=O (stereo not given),-1.08 (inactive),0.346,0.756 (inactive),0.0735 (inactive),-0.139 (inactive),0.459 (inactive),-0.879,-1.81 (inactive),-3.23 (inactive),-3.05
C=CCc1cccc([C@H]2N[C@H](C(=O)O)CC[C@@H]2C)c1,0.574 (inactive),-0.237,0.734 (inactive),1.15 (inactive),0.794 (inactive),0.443 (inactive),-0.167,0.183 (inactive),0.773 (inactive),0.0482
O=C1C[C@@](C(=O)NCCN2CCOCC2)(c2ccc([N+](=O)[O-])cc2)[C@@H](c2ccc(CO)cc2)N1C1CCCCC1,1.21 (inactive),-0.154,2.02 (inactive),0.834 (inactive),3.08 (inactive),-0.137 (inactive),-0.371,0.768 (inactive),0.947 (inactive),0.24
CCOC(=O)C1=C[C@@H](c2ccccc2)N(S(=O)(=O)c2ccc(C)cc2)[C@H]1c1ccc(F)cc1,-1.15 (inactive),0.275,1.66 (inactive),1.42 (inactive),-0.101 (inactive),1 (inactive),-0.217,0.108 (inactive),0.814 (inactive),-0.291
COCCOC(=O)N1C(=O)[C@@]2(c3cc(C#CC4(O)CCCCCC4)ccc31)[C@H](C(=O)N1CCCCCCC1)[C@H]1C(=O)O[C@H](c3ccccc3)[C@H](c3ccccc3)N1[C@@H]2c1ccc(O)cc1,1.13 (inactive),2.25,0.908 (inactive),0.128 (inactive),-0.373 (inactive),-0.763 (inactive),1.49,1.5 (inactive),0.372 (inactive),2.35
